# Source: PubChem BioAssay (Tox21)
# “And” between values parts separate entries of the source, which are not always exact repeats. Equal entries are not always repeated. Results filed as inconclusive are left out. Unmarked numbers belong to inactive results. The source made the active and inactive calls. Calls follow the shape of the dose curve; as a rule, active = well fitted inhibition curve with a large enough effect in the repeat runs; inconclusive = weak or mixed curves; inactive = no such curve, though single readings can be large or run the other way.
# Biological target: Cytochrome P450 3A4 (Homo sapiens) (UniProt P08684)
# Sequence (P08684 whole entry, looked up): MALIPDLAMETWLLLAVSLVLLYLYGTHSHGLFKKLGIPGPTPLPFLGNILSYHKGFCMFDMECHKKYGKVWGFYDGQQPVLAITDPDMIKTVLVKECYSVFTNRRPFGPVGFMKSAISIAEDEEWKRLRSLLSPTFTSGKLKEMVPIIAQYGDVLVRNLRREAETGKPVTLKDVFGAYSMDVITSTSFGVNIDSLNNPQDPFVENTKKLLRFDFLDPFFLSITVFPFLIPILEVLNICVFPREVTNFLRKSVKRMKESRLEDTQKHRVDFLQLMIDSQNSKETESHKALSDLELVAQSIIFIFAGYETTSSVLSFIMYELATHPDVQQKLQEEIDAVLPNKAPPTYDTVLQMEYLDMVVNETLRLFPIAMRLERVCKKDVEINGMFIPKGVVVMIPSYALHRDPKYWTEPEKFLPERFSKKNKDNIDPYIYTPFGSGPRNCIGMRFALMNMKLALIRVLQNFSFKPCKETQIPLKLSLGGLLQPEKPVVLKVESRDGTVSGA
# Experiment: Cytochrome P450 Family 3 Subfamily A Member 4 (CYP3A4) small molecule antagonists: luciferase reporter qHTS assay (AID 1671201); also: nearly all actives have a fitted effect of over 50% in size
# Conditions: P450-Glo CYP3A4 enzyme, luciferin luminescence, 1 h; series mostly up to 115 µM; activity change, negative = inhibition: at the top concentration
# Source text: National Center for Advancing Translational Sciences [NCATS]
# U.S. Environmental Protection Agency [EPA]
# National Institutes of Environmental Health Sciences [NIEHS]
# National Toxicology Program [NTP]
# U.S. Food and Drug Administration [FDA]
# Cytochrome P450 (CYP) enzymes are membrane-bound hemeproteins that play a key role in metabolism of drugs and xenobiotics. Evaluation of the effect of chemicals on CYP isozymes is useful to minimize the adverse drug reactions and toxicities in drug development process. Tox21 chemicals were tested for their effect on CYP enzyme activities by using P450-Glo (TM) screening systems (Promega Corporation, Madison, WI). These systems provide a luminescent method containing proluciferin substrates and are converted to luciferin products by CYP isozymes. The luciferin products formed are detected with a luciferin detection reagent, and the amount of light produced is proportional to CYP activity. P450-Glo (TM) CYP3A4 screening system (Catalog. No. V9910) was used to detect the compounds that interfere in CYP3A4 activity. The positive control compound used for CYP3A4 assay is ketoconazole (Sigma-Aldrich, St. Louis, MO).
# Tox21 Assay Protocol Summary:
# Two ul of enzyme-substrate mix was dispensed into medium binding white/solid 1536-well plates (Greiner Bio-One North America Inc., Monroe, NC) using a BioRaptr Flying Reagent Dispenser (FRD, Beckman Coulter, Brea, CA). Compounds dissolved in DMSO and positive control (ketoconazole) were transferred to the assay plates at 23 nl using a Pintool station (Wako, San Diego, CA). The assay plates were incubated at room temperature for 10 min. Then 2 ul of NADPH regeneration solution was added to each well of the assay plates using an FRD and incubated at room temperature for 1 h. The reaction was stopped by adding 4 ul of detection reagent using an FRD and after 20 min incubation at room temperature the luminescence signal was measured using a ViewLux plate reader (Perkin Elmer, Shelton, CT). Data were expressed as relative luminescence units.
# % is scaled to controls: 0 for no effect and ±100 for the full control effect; potency is read from the fitted curve at half-maximal effect.
SMILES,"activity change, negative = inhibition",Potency
Nc1c(Oc2ccccc2)cc(O)c2c1C(=O)c1ccccc1C2=O,-6.61% [at 52.9 µM],
ClC1=C(Cl)C2(Cl)C3C(Cl)C(Cl)CC3C1(Cl)C2(Cl)Cl (stereo not given),,708 nM (active) and 2 µM (active)
O=[N+]([O-])c1cc(C(F)(F)F)c(Cl)c([N+](=O)[O-])c1Cl,,56.4 µM (active)
N#Cc1ccccc1N,-0.479%,
CCOC(=O)CC(=O)CCl,4.65%,
CC(=O)/C=C/c1ccc2c(c1)OCO2,,2.53 µM (active)
Cc1cc(C(C)(C)c2cc(C)c(O)c(C)c2)cc(C)c1O,,2.73 µM (active)
CCCCCCCCCCCCCCC(Br)C(=O)O (stereo not given),48.9%,
O=C(O)C1C2CCC(O2)C1C(=O)O (stereo not given),,inactive
Cc1cc(C(F)(C(F)(F)F)C(F)(F)F)ccc1NC(=O)c1cccc(I)c1C(=O)NC(C)(C)CS(C)(=O)=O,,2.01 µM (active)
Clc1ccc(Oc2ccccc2)cc1,5.58%,
CCC[CH2][Sn]([CH2]CCC)([CH2]CCC)[O]C(=O)c1ccccc1,,35.6 µM (active)
O=C(Cl)c1ccc(Cl)cc1,37.3%,
Oc1ccc(C2(c3ccc(O)cc3)CCCCC2)cc1,,23.9 µM (active)
O=[N+]([O-])c1ccc(Oc2ccc(C(F)(F)F)cc2[N+](=O)[O-])cc1,11.4%,
COc1cc(C=O)cc2c1[C@H](COC(N)=O)[C@]1(OC(C)=O)ON2C[C@H]2[C@@H]1N2C(C)=O,-21.7%,
O=C(CCl)Nc1ccccc1,-5.86%,
Clc1ccc(-c2ccccc2)cc1,0.425%,
N#CCCSCCC#N,3.5%,
COc1ccc(OC)c(CC(C)N)c1 (stereo not given),-0.443%,

SMILES,"activity change, negative = inhibition",Potency
NC(=O)CCl,6.54%,
O=C(CCl)C(Cl)Cl,11.3%,
O=c1[nH]c2ccccc2n1C1CCN(CCCC(c2ccc(F)cc2)c2ccc(F)cc2)CC1,338%,
Cc1ccc(OP(=O)(Oc2ccccc2)Oc2ccccc2)cc1,-47.7%,
CCCCCCCCCCCCCC[P+](CCCCCC)(CCCCCC)CCCCCC (tested in a mixture with another compound),,5.03 µM (active)
Brc1c(Br)c(Br)c(Oc2c(Br)c(Br)c(Br)c(Br)c2Br)c(Br)c1Br,2.2% [at 23.6 µM],
Cl/C=C\CCl,16.3%,
CC(C)(C)C(O)/C(=C\c1ccc(Cl)cc1Cl)n1cncn1 (stereo not given),,0.272 µM (active)
COP(=O)(CCC(=O)NCO)OC,-1.51%,
COc1ccc([N+](=O)[O-])cc1O,0.686% [at 52.9 µM],
C[C@@H]1O[C@@H](O[C@@H]2C=C3CC[C@@H]4[C@H](CC[C@]5(C)[C@@H](c6ccc(=O)oc6)CC[C@]45O)[C@@]3(C)CC2)[C@H](O)[C@H](O)[C@H]1O,73.6% [at 52.9 µM],
ClC1=C(Cl)[C@]2(Cl)[C@@H]3[C@@H](Cl)[C@@H](Cl)C[C@@H]3[C@@]1(Cl)C2(Cl)Cl,0.228%,
CC(C)C(=O)Cl,-5.08%,
CC(C)CCCCCOC(=O)c1ccccc1C(=O)OCCCCCC(C)C,,2.79 µM (active)
N#CCc1ccc(Cl)cc1,11%,
CCC(C)c1cc(C(C)(C)C)cc(-n2nc3ccccc3n2)c1O (stereo not given),-24.4% [at 52.9 µM],
CCCCCCCCCC[N+](C)(C)CCCCCCCCCC,,56.4 µM (active)
COc1ccc(N)cc1N,,11.6 µM (active)
CC(C)(C)c1cc([N+](=O)[O-])cc(C(C)(C)C)c1O,-25%,
CCOC(=O)C1(c2ccccc2)CCN(CCC(C#N)(c2ccccc2)c2ccccc2)CC1,11.5% [at 52.9 µM],
